Where “and” joins values, the source holds several entries; their conditions need not be identical. Equal entries are not always repeated. The campaign covered roughly 330,000 compounds. About 3,800 (1.2%) were called active. The sample holds actives, similar compounds and a random draw of the others, so the mix is not that of the screen. Cut-off read from the data, not from the text of the source: active = inhibition above about 15%; inconclusive = no clear call, values can overlap the other calls; inactive = below that.
Molecular target: NAD-dependent protein deacylase sirtuin-5, mitochondrial (Homo sapiens) (UniProt Q9NXA8)
Test: SIRT5 desuccinylase inhibitors, primary screen, biochemical, fluorescence imaging, single point, set 5 (AID 652115)
Conditions: Purified SirT5, succinyl-peptide AMC, trypsin-coupled fluorescence; at 15 µM; stronger effect = higher value

NAD-dependent protein deacylase sirtuin-5, mitochondrial (Homo sapiens), sequence (Q9NXA8 whole entry, looked up): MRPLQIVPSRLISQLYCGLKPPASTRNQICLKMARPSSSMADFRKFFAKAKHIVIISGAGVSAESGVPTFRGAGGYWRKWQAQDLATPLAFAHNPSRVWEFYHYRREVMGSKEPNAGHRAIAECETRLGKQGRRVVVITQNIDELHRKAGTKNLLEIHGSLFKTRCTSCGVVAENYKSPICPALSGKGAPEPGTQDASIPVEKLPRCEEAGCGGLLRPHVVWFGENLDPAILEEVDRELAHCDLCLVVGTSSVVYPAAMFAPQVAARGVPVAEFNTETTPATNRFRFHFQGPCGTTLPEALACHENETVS

| SMILES | inhibition |
| --- | --- |
| O=C(C[C@@H]1CC[C@H](NC(=O)NC2CCCCC2)[C@H](CO)O1)NCc1ccc(F)cc1 | 2.17% (inactive) |
| CO[C@@H]1CC[C@@H]2CCOc3c(C#N)cccc3C(=O)N(C)C[C@@H](C)C(=O)N(C)C[C@@H]1O2 | 0.964% (inactive) |
| CCOC(=O)c1c(NC(=O)C(C)Sc2c[nH]c3ccccc23)sc2c1CCC2 (stereo unspecified) | 0.63% (inactive) |
| Nc1[nH]c(C(=O)c2ccccc2)c(-c2ccc(Cl)cc2Cl)c1C(=O)c1ccccc1 | 1.08% (inactive) |
| NC1=C([N+](=O)[O-])C(c2ccccc2)C2=C(CCCC2=O)O1 (stereo unspecified) | 15.7% (active) |
| CCS(=O)(=O)Nc1ccc2c(c1)C(=O)N(C)[C@H]1CC[C@@H](CC(=O)Nc3ccccc3)O[C@H]1CO2 | 2.87% (inactive) |
| CC(C)CC#Cc1cnc2c(c1)C(=O)N([C@@H](C)CO)C[C@@H](C)[C@@H](CN(C)S(=O)(=O)c1cccs1)O2 | 3.74% (inactive) |
| C[C@H](CO)N1C[C@H](C)[C@@H](CN(C)S(=O)(=O)c2ccccc2)Oc2ccc(NC(=O)Nc3ccc(F)cc3)cc2CC1=O | 3.49% (inactive) |
| COc1cccc(/C=C2/SC(=S)N(CC(=O)NC3C=CS(=O)(=O)C3)C2=O)c1 (stereo unspecified) | 7.07% (inactive) |
| COc1ccc2c3c(n(C)c2c1)[C@H](CO)N(C(C)=O)CC31CCN(Cc2cccnc2)CC1 | -0.634% (inactive) |
| CCCC#Cc1cnc2c(c1)C(=O)N([C@H](C)CO)C[C@H](C)[C@@H](CN(C)C(=O)c1cccnc1)O2 | -3.74% (inactive) |
| COc1ccccc1-c1nnc(NC(=O)c2cccc(N3C(=O)CCC3=O)c2)o1 | 1.38% (inactive) |
| CC(=O)c1ccc(NC(=O)Cn2c(=O)oc3ccccc32)cc1 | -1.5% (inactive) |
| O=C(C[C@@H]1CC[C@H](NC(=O)Nc2ccc3c(c2)OCO3)[C@H](CO)O1)NCc1ccccc1 | -2.1% (inactive) |
| COCC(=O)Nc1ccc2c(c1)C(=O)N(C)C[C@@H](OC)[C@H](C)CN(C(=O)c1ccccn1)[C@@H](C)CO2 | 0.122% (inactive) |
| O=C(C[C@@H]1CC[C@H](NC(=O)C2CCOCC2)[C@@H](CO)O1)Nc1ccccc1 | -0.611% (inactive) |
| O=C(CSc1nc2ccccc2c(=O)[nH]1)Nc1nc(-c2ccc(Br)cc2)cs1 | -5.37% (inactive) |
| CC(C)c1nnc(NC(=O)CCC(=O)N2CCN(c3cccc(Cl)c3)CC2)s1 | 0.459% (inactive) |
| O=C(COC(=O)c1ccc(O)cc1O)NC(=O)c1ccccc1 | 0.616% (inactive) |
| C[C@@H]1CN([C@@H](C)CO)S(=O)(=O)c2ccc(C#Cc3ccc(F)cc3)cc2O[C@@H]1CN(C)CC1CC1 | 15.1% (active) |
| Cc1ccc(F)cc1S(=O)(=O)N[C@@H]1CCN(Cc2ccc(-c3ccccc3)cc2)C1 | 4.54% (inactive) |
| Cc1ccc(NC(=O)Cn2sc3ccccc3c2=O)cc1 | 19.6% (active) |
| C[C@H](CO)N1C[C@H](C)[C@@H](CN(C)C(=O)Cc2ccncc2)Oc2ncc(C#CCN(C)C)cc2C1=O | 6.32% (inactive) |
| C[C@@H](NC(=O)C[C@H]1C[C@@H]2c3cc(NC(=O)Nc4ccccc4F)ccc3O[C@@H]2[C@H](CO)O1)c1ccccc1 | 1.89% (inactive) |

| SMILES | inhibition |
| --- | --- |
| CCOC(=O)c1c(-c2ccccc2)oc2ccc(OCC(=O)NN)cc12 | 6.17% (inactive) |
| O=C(Nc1ccc(C(F)(F)F)cc1)N[C@@H]1CC[C@H](CCNC(=O)c2ccccc2F)O[C@@H]1CO | 0.363% (inactive) |
| CN(C)Cc1cn(CC[C@H]2CC[C@H](NS(=O)(=O)c3ccccc3)[C@@H](CO)O2)nn1 | -3.23% (inactive) |
| Cc1ccc(S(=O)(=O)N(C)C[C@@H]2OCCCC[C@@H](C)Oc3ccc(NS(=O)(=O)c4ccccc4)cc3C(=O)N([C@H](C)CO)C[C@@H]2C)cc1 | 15% (inactive) |
| C=C1c2c(Cl)ccc(O)c2C(O)=C2C(=O)[C@]3(O)C(O)=C(C(N)=O)C(=O)[C@@H](N(C)C)[C@@H]3[C@@H](O)C12 (stereo partly specified) | 35.9% (active) |
| CO[C@@H]1CN(C)C(=O)c2ccc(NC(=O)C3CCCCC3)cc2OC[C@@H](C)N(Cc2nccs2)C[C@@H]1C | 3.01% (inactive) |
| c1ccc(CCc2ccccn2)cc1 | 9.65% (inactive) |
| COc1ccc(S(=O)(=O)Nc2ccc3c(c2)C(=O)N([C@@H](C)CO)C[C@H](C)[C@H](CN(C)Cc2ccc(C(F)(F)F)cc2)OCCCC[C@@H](C)O3)cc1 | 9.2% (inactive) |
| Cc1ccc(NC(=O)c2csc3c2CCCC3)cc1 | -2.6% (inactive) |
| COCC(=O)N1[C@H](CO)[C@@H](c2ccccc2)C12CN(Cc1cc(F)ccc1F)C2 | 19% (active) |
| C[C@H]1CN([C@@H](C)CO)S(=O)(=O)c2ccc(C#Cc3ccncc3)cc2O[C@@H]1CN(C)C(=O)Nc1ccc2c(c1)OCO2 | 4.3% (inactive) |
| CN(C)CC(=O)N[C@H]1CC[C@H](CCNC(=O)Nc2ccc(F)cc2)O[C@H]1CO | -1.16% (inactive) |
| CCNC(=O)C[C@@H]1CC[C@H]2[C@@H](COC[C@@H](O)CN2C(=O)c2cc(Cl)cc(Cl)c2)O1 | -2.11% (inactive) |
| CN(c1ccccc1)S(=O)(=O)c1ccc(C(=O)NCCc2ccccc2)cc1 | -1.73% (inactive) |
| Cc1cccc(S(=O)(=O)N2C[C@@H]3[C@H](c4ccccc42)[C@@H](CO)N3C(=O)c2ccccc2)c1 | 2.62% (inactive) |
| Cc1ccc(C)c(NC(=O)c2ccc3nccnc3c2)c1 | 0.033% (inactive) |
| C=CCN1C(=O)C(O)(CC(=O)c2ccccn2)c2ccccc21 (stereo unspecified) | 26.6% (active) |
| CNC(=O)C[C@H]1CC[C@H]2[C@H](COc3ccc(NC(=O)c4cccc(F)c4)cc3C(=O)N2C)O1 | -1.94% (inactive) and 2.58% (inactive) |
| COc1ccc2c3c([nH]c2c1)[C@H](CO)N(Cc1nccs1)CC31CCN(Cc2ccncc2)CC1 | 1.68% (inactive) |
| O=C(CN1CCOCC1)N1CCCCN2[C@H](C1)[C@H](c1ccc(-c3ccccc3F)cc1)[C@@H]2CO | 22.6% (active) |
| COc1cccc(S(=O)(=O)N[C@H]2CC[C@@H](CCN)O[C@H]2CO)c1 | 0.762% (inactive) |
| Cc1noc(C)c1NC(=O)Nc1ccc2c(c1)C(=O)N([C@@H](C)CO)C[C@@H](C)[C@H](CN(C)C)O2 | -1.93% (inactive) |
| CCNC(=O)C[C@@H]1CC[C@@H]2[C@H](COc3ccc(NS(=O)(=O)c4ccccc4C)cc3C(=O)N2C)O1 | -4.85% (inactive) |
| O=C(C[C@@H]1CC[C@H]2[C@@H](COC[C@@H](O)CN2Cc2nccs2)O1)NCc1ccc(-c2ccccc2)cc1 | 3.03% (inactive) |

| SMILES | inhibition |
| --- | --- |
| C[C@@H]1CN([C@H](C)CO)C(=O)c2cccc(NS(C)(=O)=O)c2O[C@@H]1CN(C)S(=O)(=O)c1cccs1 | 1.65% (inactive) |
| Cc1ccc(C(=O)OCC(=O)N2CCCCCC2)cc1S(=O)(=O)N1CCOCC1 | 1.4% (inactive) |
| CO[C@@H]1CN(C)C(=O)c2cc(NS(=O)(=O)CC(F)(F)F)ccc2OC[C@H](C)N(Cc2ccccn2)C[C@@H]1C | 2.12% (inactive) |
| COc1ccc2c3c(n(C)c2c1)[C@@H](CO)NCC31CCN(CC2CCCC2)CC1 | -0.874% (inactive) |
| C/C=C/c1cnc2c(c1)C(=O)N([C@@H](C)CO)C[C@@H](C)[C@H](CN(C)Cc1cncnc1)O2 | -2.68% (inactive) |
| Oc1c(Cl)cc(Cl)c(Cl)c1Cc1c(O)c(Cl)cc(Cl)c1Cl | 16% (active) |
| CC(C)CC#Cc1cnc2c(c1)C(=O)N([C@H](C)CO)C[C@H](C)[C@H](CN(C)CC1CCOCC1)O2 | 23% (active) |
| CC=Cc1ccc2n(c1=O)C[C@@H]1[C@@H](CO)[C@H](C(=O)NC3CCCC3)[C@H]2N1C(=O)c1cnccn1 (mixture of isomers) | -1.91% (inactive) |
| C[C@@H]1CCCCO[C@@H](CN(C)C(=O)Nc2ccc(C(F)(F)F)cc2)[C@H](C)CN([C@@H](C)CO)C(=O)c2cc(N(C)C)ccc2O1 | 2.03% (inactive) |
| O=C(Nc1ccc(F)cc1)N[C@H]1CC[C@H](CCn2cc(-c3ccc(F)cc3)nn2)O[C@@H]1CO | 3.97% (inactive) |
| CCN(c1ccccc1)S(=O)(=O)c1ccc(OCC(=O)N2CCCC2)cc1 | -0.147% (inactive) |
| CC1(C)N=C(N)NC(Nc2ccc(Cl)cc2)=N1 | 24.2% (active) |
| CCOc1cc(C)ccc1OCc1nnc(SCC(=O)Nc2cccc(C(=O)O)c2)n1-c1ccccc1 | 60.5% (active) |
| C[C@H](CO)N1C[C@H](C)[C@@H](CN(C)S(=O)(=O)c2ccc(F)cc2)OCCCC[C@H](C)Oc2ccc(NC(=O)CCCN(C)C)cc2C1=O | -2.49% (inactive) |
| COc1ccc(-c2nc(N)ncc2-c2ccc(Cl)cc2)c(O)c1 | -4.03% (inactive) |
| Cc1ccccc1S(=O)(=O)N[C@@H]1CC[C@H](CCn2cc(-c3ccc(F)cc3)nn2)O[C@@H]1CO | -4.75% (inactive) |
| C[C@H]1CN([C@@H](C)CO)C(=O)Cc2cc(NS(=O)(=O)c3ccccc3)ccc2O[C@H]1CN(C)Cc1ccc(C(=O)Nc2ccccc2N)cc1 | 18.7% (active) |
| COCC#Cc1cnc2c(c1)C(=O)N([C@@H](C)CO)C[C@@H](C)[C@@H](CN(C)S(=O)(=O)c1cccc(OC)c1)O2 | -3.81% (inactive) |
| CCN(CC(=O)NCCc1ccccc1)S(=O)(=O)c1ccccc1 | 13.5% (inactive) |
| COc1ccc(Cn2c(=S)[nH]c3cc(C(=O)N4CCCCC4)ccc3c2=O)cc1 | 16.6% (active) |
| COc1ccccc1CNC(=O)C[C@H]1C[C@@H]2c3cc(NC(=O)Nc4ccccc4F)ccc3O[C@@H]2[C@H](CO)O1 | -5.72% (inactive) |
| CCCNC(=O)N1C[C@H](C)[C@@H](OC)CN(C)C(=O)c2ccc(NS(C)(=O)=O)cc2OC[C@@H]1C | -4.54% (inactive) |
| COc1ccccc1C(=O)NCc1nnc(SC(C)C(=O)Nc2nccs2)n1C (stereo unspecified) | -2% (inactive) |
